In ChEMBL document CHEMBL3988442, “University of Dundee, Small-Polar-MMV Screening Library” (2021):
The whole screen tested about 48,000 compounds, of which about 13,000 (27%) showed an effect of 50% or more. This is one part of the list.

System: Wolbachia pipientis
Assay: Anti-Wolbachia Cell-Based Screen
Assay type: functional
Set-up: scale not given: in the data most compounds retested in dose-response had high values
Conditions: 5 µM

Compared with `CCOC(=O)c1nc(CN2CCN(C(C)C(=O)NC3CC3)CC2)cs1` (centres undefined), `CCOC(=O)N1CCC(NC(=O)Nc2cccnc2OCC)CC1` is higher in “Percent Effect” value: -13.36% for the first, 102.8% for the second.

Going from `COc1ccc2cccc(CC(=O)NCCc3n[nH]c(=O)[nH]3)c2c1` to `CCCC(=O)NCCc1nc2cc(-c3ccc(OC)cc3)ncn2n1`, the “Percent Effect” value rises from -7.606% to 102.6%.

Compared with `COc1ccc(CCC(=O)NCc2cc(C)on2)cc1`, `COc1ccc(CN2CCn3cc(CNC(=O)CC4CC4)nc3C2)cc1.O=C(O)C(F)(F)F` is lower in “Percent Effect” value: 0.6679% for the first, -3.28% for the second.

Going from `Cn1cnc2c(-c3cccnc3)nc(C3CCN(S(C)(=O)=O)CC3)cc21` to `CCNc1nc(-c2cccnc2)c(-c2ccnc(NS(C)(=O)=O)n2)s1`, the “Percent Effect” value rises from -22.74% to 73.47%.

First: CC(C)(C)Nc1nc(-c2cccnc2)c(-c2ccnc(NCCO)n2)s1
Second: CCNc1nc(-c2cccnc2)c(-c2ccnc(NCCO)n2)s1
The “Percent Effect” value of the first is lower: 93.88% for the first, 103.5% for the second.

First: COc1ccc(NCc2c[nH]nc2-c2cccnc2)cc1
Second: CCCNCc1cn(Cc2ccccc2)nc1-c1cccnc1.Cl
The “Percent Effect” value of the first is lower: -7.559% for the first, -0.3485% for the second.

Going from `CC(CNc1nccc(C(C)C)n1)Oc1cccnc1` (centres undefined) to `CC(C)Nc1ncccc1C(=O)NCc1ccnn1C`, the “Percent Effect” value falls from 15.19% to -5.174%.

Compared with `Cn1c(CN2CCC(O)CC2)nnc1C1CCCN(c2ccncc2)C1` (centres undefined), `Cc1ccc(N2CCC3(CCN(Cc4nccs4)CC3)CC2)nn1` is higher in “Percent Effect” value: -3.015% for the first, 5.38% for the second.

First: N#Cc1cc(Cl)ccc1N1CCOC(C(N)=O)C1 (centres undefined)
Second: Cc1ccc(C)c2c(=O)cc(CN3CC[C@@H](N)[C@H](O)C3)[nH]c12
The “Percent Effect” value of the first is lower: -16.78% for the first, -6.693% for the second.

Going from `Cc1cccc(CN2CCN(c3ncnc4[nH]cnc34)CC2CCO)n1` (centres undefined) to `Cc1ccc(C(=O)NC2CCCN(c3ncccn3)C2)cn1` (centres undefined), the “Percent Effect” value falls from 8.055% to 6.467%.

First: CCOc1ncccc1C(=O)NC1CCCN(c2ncccn2)C1 (centres undefined)
Second: COc1ncccc1NC(=O)NC1CCCN(c2ncccn2)C1 (centres undefined)
The “Percent Effect” value of the first is lower: 120.7% for the first, 123% for the second.

Going from `CCOc1ncccc1NC(=O)N1CCOCC1C` (centres undefined) to `CCOc1ncccc1NC(=O)N1CCCC1c1cc(C)no1` (centres undefined), the “Percent Effect” value rises from -9.997% to 4.545%.

Compared with `CCOc1ncccc1NC(=O)NC1CCN(c2ncccn2)CC1`, `CCOCc1ccccc1NC(=O)NC1CCN(c2ncccn2)CC1` is lower in “Percent Effect” value: 128.6% for the first, 3.518% for the second.

Going from `CCOc1ncccc1NC(=O)N1CCCCCC1` to `CCCC1CCCN(C(=O)Nc2cccnc2OC)CC1` (centres undefined), the “Percent Effect” value rises from 3.505% to 9.171%.

First: CCOc1ncccc1C(=O)NC1CC(=O)N(CC(F)(F)F)C1 (centres undefined)
Second: CCOc1ncccc1NC(=O)NC1CCCN(S(C)(=O)=O)C1 (centres undefined)
The “Percent Effect” value of the first is lower: -4.406% for the first, 87.05% for the second.

Compared with `CCOc1ncccc1NC(=O)NC1CCN(C(=O)C2CC2)CC1`, `CCOc1ncccc1NC(=O)NC1CCN(C(C)=O)CC1` is higher in “Percent Effect” value: 105.1% for the first, 106.2% for the second.

First: CCOc1ccc(C(=O)NC2CCN(c3ncccn3)CC2)cc1C
Second: Cc1ccc(CNC(=O)NC2CCCN(c3ncccn3)C2)cn1 (centres undefined)
The “Percent Effect” value of the first is higher: 5.908% for the first, -0.9532% for the second.

Going from `CCN1CCC(CNC(=O)Nc2cccnc2OC)CC1` to `COc1ncccc1NC(=O)NCC1CC1`, the “Percent Effect” value falls from 15.3% to 5.858%.

Going from `CCN(CC(F)(F)F)C(=O)C1CCCN(Cc2ccno2)C1` (centres undefined) to `CCCN1CCCn2c(nc(CNC(=O)c3ccsc3)cc2=O)C1.O=C(O)C(F)(F)F`, the “Percent Effect” value falls from -5.798% to -11.31%.

First: CCOCCC(=O)N1CC(=O)Nc2cc(Br)ccc21
Second: CCOCc1ccccc1NC(=O)NC1CCN(C(=O)OCC)CC1
The “Percent Effect” value of the first is lower: 10.79% for the first, 14.37% for the second.

Compared with `CC(=O)NC(Cc1c[nH]c2cc(F)ccc12)C(=O)Nc1nonc1C` (centres undefined), `O=C(CN1CCCC1c1nc2cc(F)ccc2[nH]1)NCc1ccccn1` (centres undefined) is higher in “Percent Effect” value: -8.72% for the first, -7.361% for the second.

First: Cc1cccc(C(C(=O)NCCCc2nnc3ccccn23)N(C)C)c1 (centres undefined)
Second: Cc1cccc(-n2nc(CC(C)C)nc2CCC(=O)N(C)C)c1
The “Percent Effect” value of the first is lower: -0.5328% for the first, 1.155% for the second.

Compared with `O=C(O)C(F)(F)F.c1ccc(NC[C@@H]2CCC[C@@H]3CN(c4ncccn4)C[C@@H]32)nc1`, `Cc1cnc(N2C[C@H]3CN(Cc4csc(C)n4)C(=O)[C@H]3C2)nc1.O=C(O)C(F)(F)F` is lower in “Percent Effect” value: 13.12% for the first, -0.6865% for the second.

Compared with `CCOc1ncccc1NC(=O)N1CCN(c2cccc(C)c2C)CC1`, `CC(=O)N1CCN(Cc2c(C)ccc3ccccc23)CC(O)C1` (centres undefined) is higher in “Percent Effect” value: -4.888% for the first, 0.367% for the second.

Compared with `COc1ncccc1NC(=O)C1CCN(S(C)(=O)=O)CC1`, `CN1C(=O)C2(CCN(S(=O)(=O)C3CC3)CC2)c2ccccc21` is lower in “Percent Effect” value: 9.079% for the first, -8.422% for the second.

Compared with `COc1cc(CN2CCCC(Nc3cccc(F)c3)C2)cc(Cl)c1O` (centres undefined), `COCC(=O)NCc1cc(=O)n2c(n1)CN(Cc1ccccc1)CCC2.O=C(O)C(F)(F)F` is higher in “Percent Effect” value: 5.248% for the first, 93.29% for the second.

Going from `O=C(CCc1nc(-c2cccnc2)no1)N(CC1CCOC1)C1CC1` (centres undefined) to `CCS(=O)(=O)NCC1OCCc2cn(CC3CCOCC3)nc21` (centres undefined), the “Percent Effect” value falls from -0.4889% to -7.17%.

First: CCCC(NC(=O)c1cc(C)n(C2CC2)c1C)c1nnn[nH]1 (centres undefined)
Second: Cc1c[nH]c(CN(C)C(=O)C2CC(=O)N(Cc3ccncc3)C2)n1 (centres undefined)
The “Percent Effect” value of the first is higher: 4.085% for the first, -14.3% for the second.

Going from `NS(=O)(=O)CCNC(=O)c1ccc(-c2ccc(F)cc2)cc1F` to `CC(C)Sc1ncccc1C(=O)NCc1ccc(CS(C)(=O)=O)cc1`, the “Percent Effect” value rises from -11.53% to 3.251%.

Going from `O=C(CN1CCCC1CCCO)NCc1ccccn1` (centres undefined) to `O=C(CN1CCCC1CC(=O)c1ccccc1)NCc1ccccn1` (centres undefined), the “Percent Effect” value falls from 111.1% to 107.5%.

First: O=C(CN1CCOCC1CC(=O)c1ccco1)NCc1ccccn1 (centres undefined)
Second: O=C(CN1CCCC1COc1ccccc1)NCc1ccccn1 (centres undefined)
The “Percent Effect” value of the first is lower: -22.29% for the first, 90.25% for the second.

First: O=C(CN1CCCCCCC1=O)NCc1ccccn1
Second: O=C(c1cccnc1N1CCN(Cc2ccoc2)CC1)N1CCCCC1
The “Percent Effect” value of the first is lower: 8.013% for the first, 11.57% for the second.

First: c1ccc2c(c1)CC(N1CCCC(NCc3ccc4nonc4c3)C1)C2 (centres undefined)
Second: CN1CCC(N(C)C[C@H]2CC[C@@H](Cc3ccc4occc4c3)O2)CC1
The “Percent Effect” value of the first is higher: 0.08784% for the first, -18.26% for the second.

First: CN(C)S(=O)(=O)c1ccc(CNC(=O)c2cn3c(n2)CNCC3)cc1
Second: CC(C)Sc1ncccc1C(=O)NCc1ccc(O)cc1
The “Percent Effect” value of the first is lower: -2.346% for the first, 102.9% for the second.

Compared with `Cc1ccnn1C(C)C(=O)Nc1cc(-c2ccncc2)[nH]n1` (centres undefined), `CC(C)Sc1ncccc1C(=O)NCc1ccoc1` is higher in “Percent Effect” value: 16.43% for the first, 124.5% for the second.

Compared with `O=C(NCCNc1ncccn1)N1CC=C(c2ccccc2)CC1`, `Nc1cc(CCCNC(=O)NC2CC2)nn1-c1ccccc1` is lower in “Percent Effect” value: 13.59% for the first, -28.53% for the second.

First: CCCN1CCCn2c(nc(CNC(=O)N3CCCC3)cc2=O)C1.O=C(O)C(F)(F)F
Second: COCCN1CCCn2c(nc(CNC(=O)COC)cc2=O)C1.O=C(O)C(F)(F)F
The “Percent Effect” value of the first is lower: 1.555% for the first, 101.5% for the second.

First: COCCN1CCCn2c(nc(CNS(C)(=O)=O)cc2=O)C1.O=C(O)C(F)(F)F
Second: COCC(=O)NCc1cc(=O)n2c(n1)CN(C)CCC2.O=C(O)C(F)(F)F
The “Percent Effect” value of the first is lower: 96.89% for the first, 104.3% for the second.

Going from `CN1CCCn2c(nc(CNC(=O)c3nccn3C)cc2=O)C1.O=C(O)C(F)(F)F.O=C(O)C(F)(F)F` to `CC(C)N1CCCn2c(nc(CNC(=O)c3nccn3C)cc2=O)C1.O=C(O)C(F)(F)F.O=C(O)C(F)(F)F`, the “Percent Effect” value rises from -10.78% to -1.312%.

Going from `CN1CCCn2c(nc(CNC(=O)c3ccsc3)cc2=O)C1.O=C(O)C(F)(F)F` to `O=C(NCc1cc(=O)n2c(n1)CN(CC1CC1)CCC2)c1ccsc1.O=C(O)C(F)(F)F`, the “Percent Effect” value rises from -36.6% to 88.56%.

Compared with `CCc1nn(C)c(CC)c1CNC(=O)Nc1cccc2c1CCN2C`, `Cc1ccc(N2CCC3(CCN(Cc4csc(C)n4)C3=O)C2)nn1` (centres undefined) is higher in “Percent Effect” value: -5.732% for the first, 95.91% for the second.

Compared with `O=C1CCC2(CCN(CCSc3ccccc3)CC2)CN1CCCO`, `Cc1nc(CN2CCC3(CCN(C(=O)c4ccoc4C)CC3)C2)cs1.O=C(O)C(F)(F)F` is higher in “Percent Effect” value: -17.17% for the first, 2.621% for the second.

Going from `CC(CNC(=O)N1CCS(=O)(=O)CC1)Cc1cccs1` (centres undefined) to `COCC(=O)NCc1cc(=O)n2c(n1)CN(CC1CC1)CCC2.O=C(O)C(F)(F)F`, the “Percent Effect” value rises from 21.62% to 83.83%.

Going from `Cc1nnc(C(C)NCC2(c3c(F)cccc3F)CCCC2)o1` (centres undefined) to `Cc1ccc(N2CCC3(CCN(Cc4csc(C)n4)CC3)CC2)nn1`, the “Percent Effect” value falls from 5.955% to -10.89%.

Going from `COc1ccc(CN2CCn3cc(CNC(=O)C4CCC4)nc3C2)cc1.O=C(O)C(F)(F)F` to `O=C(NCc1cc(=O)n2c(n1)CN(CC1CCOC1)CCC2)C1CC1.O=C(O)C(F)(F)F` (centres undefined), the “Percent Effect” value falls from -6.087% to -7.493%.

Going from `Cc1ccc(C(C)(O)CNC(=O)c2sccc2OC(F)F)o1` (centres undefined) to `CSc1ncccc1C(=O)NCCC(O)c1ccco1` (centres undefined), the “Percent Effect” value rises from -15.69% to -7.347%.

Compared with `O=C1N(c2ccccc2)Cc2nc(=O)[nH]n21`, `Cc1nc(CN2CCC3(CCN(c4ncc(F)cn4)C3)C2=O)cs1.O=C(O)C(F)(F)F` (centres undefined) is lower in “Percent Effect” value: 8.633% for the first, -4.043% for the second.

Compared with `COc1cc(N2CCC3(CCN(Cc4csc(C)n4)C3=O)C2)ncn1.O=C(O)C(F)(F)F` (centres undefined), `Cc1cnc(N2CCC3(CCN(Cc4csc(C)n4)C3=O)C2)nc1.O=C(O)C(F)(F)F` (centres undefined) is lower in “Percent Effect” value: 173.5% for the first, 101.3% for the second.

Going from `Cc1nc(CN2CCC3(CCCN(C(=O)c4cnccn4)C3)C2)cs1.O=C(O)C(F)(F)F` (centres undefined) to `COc1cc(N2CCC3(CCN(Cc4csc(C)n4)C3)CC2)ncn1.O=C(O)C(F)(F)F`, the “Percent Effect” value rises from -5.513% to 133.8%.

`Cc1cnc(N2CCCC3(CCN(Cc4csc(C)n4)C3=O)C2)nc1.O=C(O)C(F)(F)F.O=C(O)C(F)(F)F` (centres undefined) was tested, and the “Percent Effect” value was -16.03%.
